Each structure is given as a SMILES string.

The test system of this experiment is Plasmodium falciparum. Description: GSK_TCMDC: Inhibition of Plasmodium falciparum Dd2 in whole red blood cells, using parasite LDH activity as an index of growth. Test compounds present at 2uM. It is filed as functional.
As a reminder, the Inhibition is the share of the control response that was lost under treatment. Regarding `CCC(NCc1ccc(-c2cncc(C(=O)NCC(C)C)c2)cc1)c1ccccc1.O=C(O)C(F)(F)F` (stereo not drawn), the Inhibition was found to be 8%.

In turn, `OC(CNCc1ccccc1Oc1ccccc1)c1cc(Br)cs1` (stereo not drawn) registered an Inhibition of 79%.

The molecule `O=C(NC1CCN(Cc2ccccc2)CC1)c1cccc(-c2cc3cc(Cl)c(Cl)cc3[nH]2)c1.O=C(O)C(F)(F)F` gave an Inhibition of 86%.

`CCNc1cc(C(=O)N[C@@H](Cc2ccccc2)[C@H](O)CN[C@@H](C)c2cccc(OC)c2)cc(N2CCCC2=O)c1.O=CO` showed an Inhibition of 65%.

In the case of `CC[C@H](C)CNC(=O)c1cncc(-c2ccc(CNCCCc3ccccc3)cc2)c1.O=C(O)C(F)(F)F`, the Inhibition amounted to 99%.

`CS(=O)(=O)CCOCc1ccc(-c2ccc3ncnc(Nc4ccc(OCc5cccc(F)c5)c(Cl)c4)c3c2)o1` displayed an Inhibition of 43%.

Regarding `CCN1C(c2ccc(Cl)cc2)C(CNCc2ccccc2O)CC1(C)CO` (stereo not drawn), the Inhibition was found to be 99%.

`CN1CCN(CCCNCc2ccc(Nc3nccc(Nc4ccc(Oc5ccccc5)cc4)n3)cc2)CC1` gave an Inhibition of 9%.

As for `COc1cc(Nc2ccnc3ccc(C(F)(F)F)cc23)cc(OC)c1OC`, the Inhibition is reported as 100%.

Take `O=C(O)C(F)(F)F.O=S(=O)(/C=C/c1ccccc1)N(Cc1ccc(-c2ccc(CNCCc3ccccc3)cc2)cc1)CC1CCCCN1` (stereo not drawn): the Inhibition came to 96%.

Molecule `COc1ccc2nccc(NC(=O)C3CCC(NCc4cnc(SC)c([N+](=O)[O-])c4)CC3)c2n1.Cl` (stereo not drawn) came in with an Inhibition of 44%.

Consider `O=C(/C=C/c1ccc(Cl)cc1Cl)NCCCCCN1CCC(c2c[nH]c3ccccc23)CC1`, for which the Inhibition is listed as 9%.

Regarding `CCCc1cc(Cc2cnc(N)nc2N)cc(OCCCCCC(=O)O)c1OC.Cl`, the Inhibition was found to be 2%.

Source of the values: ChEMBL document CHEMBL1157539, “Thousands of chemical starting points for antimalarial lead identification” (Nature, 2010).
